The text below walks through data of the supplement of paper PMC13380429.

Assay [1] has as its system Vero E6 infected with SARS-CoV-2. The assay can be described thus: inhibition of SARS-CoV-2 cytopathic effect; higher = more antiviral protection, active = above 15. Conditions: 48 h. A general note: Cytopathic effects are the visible damage that an infection or toxin causes in cultured cells.
For assay [2] the test system is unchanged. The assay can be described thus: morphology score (similarity to uninfected cells); higher = more like uninfected cells. Conditions: 24 h.

Turning to `CCn1c(=O)/c(=C2\Sc3ccccc3N2C)s/c1=C\c1cccc[n+]1CC`, the “inhibition of SARS-CoV-2 cytopathic effect” value (“inhibition” below) in assay [1] (1 nM) was -0.41% (inactive); in assay [1] (8.33 nM), 2.22% (inactive); in assay [1] (100 nM), -0.82% (inactive); in assay [1] (833.33 nM), -0.9% (inactive); in assay [1] (10000 nM), -6.25% (inactive).

With `Cc1cccc(C)c1NC(=O)C[N+](C)(C)C`, the “inhibition” value in assay [1] (1 nM) was -1.32% (inactive); in assay [1] (8.33 nM) it was 0.36% (inactive); in assay [1] (100 nM), 0.02% (inactive); in assay [1] (833.33 nM) it was -0.1% (inactive); in assay [1] (10000 nM), 0.5% (inactive).

On to `CCCC[C@@]1(C2CCCC2)Cc2cc(OCCCC(=O)O)c(Cl)c(Cl)c2C1=O`, for which the “inhibition” value in assay [1] (1 nM) was 2.56% (inactive); in assay [1] (8.33 nM) it was 0.21% (inactive); in assay [1] (100 nM), 0.81% (inactive); in assay [1] (833.33 nM), 2.21% (inactive); in assay [1] (10000 nM), 2.61% (inactive).

On to `Cc1ccc(S(=O)(=O)NC2c3ccccc3Oc3ccccc32)cc1`, for which the “inhibition” value in assay [1] (1 nM) was -5.59% (inactive); in assay [1] (8.33 nM) it was -2.13% (inactive); in assay [1] (100 nM), -2.17% (inactive); in assay [1] (833.33 nM) it was -6.38% (inactive); in assay [1] (10000 nM), -2.38% (inactive).

In the case of `c1nc(CC2CCNCC2)c[nH]1` [immepip], the “inhibition” value in assay [1] (1 nM) is -1.43% (inactive); in assay [1] (8.33 nM) it was -3.19% (inactive); in assay [1] (100 nM), -3.25% (inactive); in assay [1] (833.33 nM), -0.04% (inactive); in assay [1] (10000 nM) it was 0.13% (inactive).

`C[C@]12CC[C@H](O)CC1=CC[C@@H]1[C@@H]2CC[C@]2(C)C(=O)CC[C@@H]12` (10 µM): the morphology score in assay [2] stood at 0.0986.

Take `Cc1c(Cn2c(C)nc3c(C(=O)O)cc(N4CCOCC4)cc32)cccc1C(F)(F)F`: the “inhibition” value in assay [1] (1 nM) was 1.56% (inactive); in assay [1] (8.33 nM), 4.39% (inactive); in assay [1] (100 nM), 3.91% (inactive); in assay [1] (833.33 nM), -2.09% (inactive); in assay [1] (10000 nM), -2.66% (inactive).

In the case of `c1cnc(SCc2cccnc2)nc1` [tasuldine], the “inhibition” value in assay [1] (1 nM) was 1.94% (inactive); in assay [1] (8.33 nM) it was 1.66% (inactive); in assay [1] (100 nM) it was 0.38% (inactive); in assay [1] (833.33 nM) it was 0.69% (inactive); in assay [1] (10000 nM), 1.89% (inactive).

Take `CC(=O)OCC(=O)[C@@]12OC3(CCCC3)O[C@@H]1C[C@H]1[C@@H]3CCC4=CC(=O)C=C[C@]4(C)[C@@]3(F)[C@@H](O)C[C@@]12C` [amcinonide]: the “inhibition” value in assay [1] (1 nM) is -1.51% (inactive); in assay [1] (8.33 nM), -0.7% (inactive); in assay [1] (100 nM), -1.46% (inactive); in assay [1] (833.33 nM), -0.87% (inactive); in assay [1] (10000 nM), -3.21% (inactive).

With `Cn1cc(C(F)(F)F)nc1-c1ccc(OCC(O)CNCCOc2ccc(O)c(C(N)=O)c2)cc1` (stereo unspecified), the “inhibition” value in assay [1] (1 nM) was -0.25% (inactive); in assay [1] (8.33 nM), -0.6% (inactive); in assay [1] (100 nM), 0.3% (inactive); in assay [1] (833.33 nM), -1.37% (inactive); in assay [1] (10000 nM), 1.34% (inactive).

Consider `Cc1csc(S(=O)(=O)N(CC(C)C)c2cc3c(cc2OCc2ccc(C(=O)O)cc2)CCC3)n1`, for which the “inhibition” value in assay [1] (1 nM) was -2.46% (inactive); in assay [1] (8.33 nM) it was -1.9% (inactive); in assay [1] (100 nM), 3.16% (inactive); in assay [1] (833.33 nM), 2.51% (inactive); in assay [1] (10000 nM), 2.78% (inactive).

As to `O=C(OCC(O)CO)c1ccccc1Nc1ccnc2cc(Cl)ccc12` (stereo unspecified) [glafenine], the “inhibition” value in assay [1] (1 nM) is -1.53% (inactive); in assay [1] (8.33 nM), 0.88% (inactive); in assay [1] (100 nM), 2.29% (inactive); in assay [1] (833.33 nM), -3.09% (inactive); in assay [1] (10000 nM) it was -2.34% (inactive).

Consider `CCn1cc(C(=O)O)c(=O)c2cc(F)c(N3CCNC(C)C3)c(F)c21` (stereo unspecified) [lomefloxacin], for which the “inhibition” value is 0.57% (inactive) in assay [1] (1 nM); -0.12% (inactive) in assay [1] (8.33 nM); -1.13% (inactive) in assay [1] (100 nM); 0.73% (inactive) in assay [1] (833.33 nM); -1.41% (inactive) in assay [1] (10000 nM).

In the case of `CNCCN(C)Cc1c[nH]nc1-c1ccc(O[C@H]2C[C@H](OCCC3CCOCC3)C2)cc1`, the “inhibition” value in assay [1] (1 nM) was 0.46% (inactive); in assay [1] (8.33 nM), -0.78% (inactive); in assay [1] (100 nM), 4.05% (inactive); in assay [1] (833.33 nM), 1.11% (inactive); in assay [1] (10000 nM), 1.7% (inactive).

In the case of `S=C=Nc1ccc(N=C=S)cc1` [bitoscanate], the “inhibition” value was -1.75% (inactive) in assay [1] (1 nM); 0.45% (inactive) in assay [1] (8.33 nM); -0.83% (inactive) in assay [1] (100 nM); 0.38% (inactive) in assay [1] (833.33 nM); -2.58% (inactive) in assay [1] (10000 nM).

In the case of `CCCc1nc(C(C)(C)O)c(C(=O)O)n1Cc1ccc(-c2ccccc2-c2nnn[nH]2)cc1` [olmesartan], the “inhibition” value was 1.89% (inactive) in assay [1] (1 nM); -1.22% (inactive) in assay [1] (8.33 nM); 1.17% (inactive) in assay [1] (100 nM); 0.82% (inactive) in assay [1] (833.33 nM); -0.94% (inactive) in assay [1] (10000 nM).

For `CC(=O)[C@@]12O[C@](C)(c3ccccc3)O[C@@H]1C[C@H]1[C@@H]3CCC4=CC(=O)CC[C@]4(C)[C@H]3CC[C@@]12C` [algestone-acetophenide], the “inhibition” value in assay [1] (1 nM) is 0.43% (inactive); in assay [1] (8.33 nM), 0.88% (inactive); in assay [1] (100 nM) it was 1.95% (inactive); in assay [1] (833.33 nM) it was 2.43% (inactive); in assay [1] (10000 nM) it was 2.91% (inactive).

`Cc1ccc(=O)n(-c2ccc(O)cc2)c1`: the “inhibition” value in assay [1] (1 nM) is -3.24% (inactive); in assay [1] (8.33 nM), -0.95% (inactive); in assay [1] (100 nM), 1.12% (inactive); in assay [1] (833.33 nM), 2.81% (inactive); in assay [1] (10000 nM), 1.12% (inactive).

On to `CCCCCCCC/C=C/CCCCCCCC(=O)OC[C@H]1O[C@@H](n2ccc(N)nc2=O)C(F)(F)[C@@H]1O` [gemcitabine-elaidate], for which the “inhibition” value in assay [1] (1 nM) was -0.31% (inactive); in assay [1] (8.33 nM) it was -0.77% (inactive); in assay [1] (100 nM), -1.9% (inactive); in assay [1] (833.33 nM) it was 0.35% (inactive); in assay [1] (10000 nM), 3% (inactive).
